This note sets out measurements from PubChem BioAssay AID624206 (National Center for Advancing Translational Sciences (NCATS), 2012).

Active and inactive are the calls of the source. The call rests on the fitted dose curve; in most records, active means well fitted curve in the direction sought with a large enough effect; inconclusive means small, poorly fitted or top-dose-only effect, or another doubt; inactive means no such curve, though single readings can be large or run the other way.

This test in a line: Quantitative high throughput screen to test cell viability of anti-malarial compounds targeting the delayed death phenotype. The settings on record: HepG2 viability, CellTiter-Glo luminescence, 48 h. An excerpt:
NIH Molecular Libraries Probe Production Network [MLPCN] NIH Chemical Genomics Center [NCGC] MLPCN Grant: R21 NS059500 Assay Provider: David Fidock and Eric Ekland, Columbia University The goal of this screen is to measuer the cytoxoxicity (against HepG2 cell line) of a set of anti-malarial compounds that target the delayed death pheonotype, by inhibiting the development of the apicoplast in the malarial parasite Plasmodium falciparum (described below) The biochemical processes that make this organelle essential for erythrocytic stage parasites are not well understood. However, antibiotics, such as azithromycin and tetracycline, which target the apicoplast translational machinery, have a potent antimalarial effect. […] We have developed a cell-based assay that measures parasite growth based on the expression of an integrated copy of a firefly luciferase reporter. To detect small molecules that cause this 'delayed death' phenotype, erythrocytes infected with the luciferase-expressing parasites were incubated with compounds for either one or two generations, corresponding to 48 and 96 hours, respectively. Compounds that inhibit parasite growth in the second generation, but not the first, should be enriched in antimalarials that target the apicoplast. Growth inhibition is detected by a decrease in luciferase activity
Cells were plated at a density of 2000 cells/well/5uL in 1536 well white tissue culture plate with culture medium. Triplicate plates were prepared. Plates were incubated at 37C, 5% CO2 for 5 hours and then 23nL of compounds and positive control were transferred to the assay plates. Tetraoctylammonium bromide was added as a positive control. Plates were then incubated at 37C, 5% CO2 for 48 hours. 5 uL of CellTitler-Glo buffer was added to each well and then incubated for 30 min at room temperature. Luminescence was measured using ViewLux (1 second, slow, 2X).
For `CO[C@H]1[C@H](O[C@H]2O[C@@H](C)[C@@H](O[C@@H]3C[C@](C)(O)[C@H](O)[C@H](C)O3)[C@@H](N(C)C)[C@@H]2O)[C@@H](CC=O)C[C@@H](C)[C@@H](O[C@H]2CC[C@H](N(C)C)[C@H](C)O2)/C=C\C=C/C[C@@H](C)OC(=O)C[C@H]1O`, the max response was 5.01% (inactive).
Take `O=C(CSc1ccc(-c2cccnc2)nn1)Nc1ccccc1C(F)(F)F`: the max response was 0.59% (inactive).
The result for `CC(=O)NC[C@@H]1CN(c2ccc(N3CCOCC3)c(F)c2)C(=O)O1` reads 12.4% (inactive).
